Compounds with a hit are over-represented: about 6.9% of the library has one in this group of screens.
HCV NS3h FP – HCV NS3 helicase inhibitors, primary screen, biochemical, fluorescence polarization, ChemBridge library. 16,000 compounds, 1.6% hits. Hepatitis C virus NS3 helicase. inhibition, % at 100 µM. NS3h Cy5-dT15 DNA binding;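 active = inhibition above the average over every tested compound plus 3 SD, cut at about 40% in these data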
Cy5 interf NS3h – Cy5 fluorescence quenchers or enhancers, artefact control for HCV NS3 helicase inhibitor project, biochemical, ChemBridge library, Cy5 readout. Cy5-dT15 DNA with NS3h, fluorescence interference; actives lie on both sides; signal over control mean, under 1 quenches. fluorescence interference ratio at 100 µM. 16,000 compounds, 6% hits. AID 720488, 2013;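 active = compound fluorescence over control fluorescence at most 0.8, a quencher, or at least a set upper limit, an enhancer; inactive = ratio between 0.8 and the set upper limit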
* = called active by the depositor.

SMILES	HCV NS3h FP	Cy5 interf NS3h
O=C1CCCC2=C1C(c1ccc3c(c1)OCO3)Nc1ccc3ccccc3c12 (configuration not stated)	21	0.72*
COC(=O)C1=NNC2C(=O)N(c3cccc(Cl)c3C)C(=O)C12 (configuration not stated)	8	1.1
COc1cc(NC(=O)c2cccc([N+](=O)[O-])c2)ccc1NC(=O)c1ccco1	-15	0.73*
O=c1c2cc3c(=O)n(-c4ccc(S)cc4)c(=O)c3cc2c(=O)n1-c1ccc(S)cc1	4	0.7*
Cc1ccc(-c2cc3nc(C)c(Cl)c(=O)n3[nH]2)cc1	14	0.77*
O=C1NC(=S)NC(=O)C1=Cc1ccc(O)c(Cl)c1	45*	1
COc1ccc(C(=O)c2ccccc2)c(OC)c1	-6	0.91
CC(C)(C)N1C(=O)NC(=O)C(=Cc2ccc([N+](=O)[O-])s2)C1=O	40	0.88
COc1ccc(/C(C)=N\N=C(\C)c2ccc(OC)cc2OC)c(OC)c1	16	0.67*
CCOc1ccc(N2C(=O)NC(=O)/C(=C/C=C/c3ccco3)C2=O)cc1	33	1
CC(=O)c1cccc(NC(=O)Nc2cccc3ccccc23)c1	8	1
O=C(COc1ccccc1Cl)NNC(=O)c1ccccc1I	12	1
O=C(Nc1ccc(-c2nc3ccccc3o2)c(O)c1)c1ccc(-c2cccc([N+](=O)[O-])c2)o1	-26	0.77*
CC(C)(C)N=C1c2nn(Cc3ccccc3)nc2C(=NC(C)(C)C)c2nn(Cc3ccccc3)nc21	25	1
Cc1[nH]nc2c1C(c1cc(Br)cs1)C(C#N)=C(N)O2 (configuration not stated)	4	1.2*
COc1ccc(/C=C/C(=O)Nc2nc(-c3ccccc3)cs2)cc1OC	17	0.87
Cc1ccccc1NC(=O)c1ccc(OCC(C)C)cc1	12	0.76*
Cc1ccc(CNC(=O)C(=O)Nc2ccccc2F)cc1	18	1
COc1ccc(/C(N)=N\OC(=O)COc2ccccc2)cc1OC	10	0.96
COc1ccc(C2Nc3ccccc3C(=O)N2Cc2ccco2)cc1COc1ccc(Cl)cc1 (configuration not stated)	0	0.97
CC(=O)N(c1ccccc1)S(=O)(=O)c1ccc(Cl)cc1	3	1
CC(O)c1cccc(NC(=O)c2cc3n(n2)C(C(F)(F)F)CC(c2ccc(Cl)cc2)N3)c1 (configuration not stated)	-3	1
O=P(CO)(c1ccccc1)c1ccccc1	1	0.97
CCN1C(=O)/C(=C\c2ccc(OC(=O)c3cccs3)c(OC)c2)SC1=S	12	0.99
O=C1NC(=O)C(=Cc2ccccc2OCCOc2ccccc2)C(=O)N1	30	1
SMILES	HCV NS3h FP	Cy5 interf NS3h
CSc1ccc(/C=C/C(=O)c2ccc(NC(=O)c3cccs3)cc2)cc1	21	0.71*
O=c1c2ccccc2nc(/C=C/c2ccc3c(c2)OCO3)n1-c1cccc2ccccc12	5	0.98
CC(C)CNC(=O)CN(c1ccccc1)S(=O)(=O)c1ccccc1[N+](=O)[O-]	20	0.69*
Cc1ccc(CN2CCN(N=Cc3cccc(Br)c3)CC2)c(C)c1	2	1
COc1ccc(OC)c(NC(=O)CN(c2ccccc2)S(=O)(=O)c2ccccc2[N+](=O)[O-])c1	12	0.75*
Cc1ccc(N=C2NC(=O)/C(=C\c3cccc(Br)c3)S2)cc1C	0	0.79*
COc1ccc(CNC(=S)Nc2ccc(Cl)cc2Cl)cc1	28	1.1
CCOC(=O)COc1ccc2oc(C)c(C(=O)OC(C)C)c2c1	14	0.86
COc1cc(C2NC(=O)NC(C)=C2C(=O)OCc2ccc3c(c2)OCO3)cc(Br)c1O (configuration not stated)	8	0.95
COC(=O)c1ccccc1NC(=O)c1cnn2c(C(F)(F)F)cc(-c3ccc(OC)c(OC)c3)nc12	12	0.68*
CC(=O)Nc1ccc(S(=O)(=O)N/N=C\c2ccco2)cc1	-3	1.1
O=C(CCc1ccccc1)Nc1cccc(Cl)c1	12	0.93
CC1CCN(S(=O)(=O)c2ccc(NC(=O)c3ccc(-c4ccccc4)cc3)cc2)CC1	-54	1.4*
CC(=O)c1ccc2c(c1)c1ccccc1n2C	18	0.98
CCOc1ccc(-c2cc(C)n3nc(C(=O)Nc4ccc(C(C)=O)cc4)cc3n2)cc1	4	0.67*
Cc1cc(Cl)ccc1OCC(=O)NC1CC(C)(C)NC(C)(C)C1	3	1
Cc1cccc(C)c1NC(=O)CSCC(=O)Nc1ccc2ccccc2c1	2	0.94
CCCc1cc2c(-c3ccccc3)cc(=O)oc2cc1OCC	7	0.87
CC(C)N=C1NS(=O)(=O)c2cc([N+](=O)[O-])ccc21	-4	1
Cc1ccc(OCCNC(=O)Cc2cccc3ccccc23)cc1	12	0.97
CCOC(=O)C1C(=O)CC(O)(c2ccc(Cl)cc2)CC1C=C(Cl)Cl (configuration not stated)	7	0.88
Cc1cccc(NCCC(=O)c2cccs2)c1C	7	0.78*
COc1ccccc1N(CC(=O)Nc1ccc(C(C)C)cc1)S(=O)(=O)c1ccccc1	7	0.97
O=C(CSCc1cccc(Br)c1)N=Nc1c(O)[nH]c2ccccc12	16	0.8*
C=CCN1C(=O)/C(=C\c2ccc(OCCOc3cccc(OC)c3)cc2)SC1=S	6	1
SMILES	HCV NS3h FP	Cy5 interf NS3h
CC(Nc1cc(N2CCN(C)CC2)ccc1[N+](=O)[O-])c1ccc(Br)cc1 (configuration not stated)	19	0.9
COc1cccc(/C=C2\N=C(c3ccccc3Br)OC2=O)c1	6	1.1
CC(C)OC(=O)c1cc2nc(-c3cccs3)cc(C(F)(F)F)n2n1	10	0.66*
CCCN(CCC)C(=O)c1ccccc1NC(=O)c1ccccc1Cl	-12	1
Cc1cccc(NC(=O)CSc2nc3ccc(C)cc3[nH]2)c1	16	0.65*
O=C(NCCCn1ccnc1)C(=O)Nc1ccc(F)cc1	-1	1
O=C1/C(=C\c2ccc([N+](=O)[O-])cc2)SC(=S)N1c1cccc(C(F)(F)F)c1	-4	1.1
CC(=O)c1ccc(NC(=O)c2sc3ccccc3c2Cl)cc1	5	1
Cc1nc(NC(=O)c2ccccc2)sc1-c1csc(Nc2ccc(N)cc2)n1	0	0.88
C=C(Br)n1c(COc2ccccc2)nc2ccccc21	12	0.92
c1ccc(CCNc2ccnc3cc4ccccc4cc23)cc1	2	0.96
COc1ccccc1NC(=O)c1ccccc1NC(=O)c1ccccc1Cl	12	0.99
NC(=S)N/N=C\c1cc2c(cc1[N+](=O)[O-])OCO2	10	0.79*
O=C1NC(=O)N(c2ccc(Cl)cc2)C(=O)/C1=C/c1cccs1	8	1
O=C1NC(=Nc2cccc(O)c2)S/C1=C/C(Cl)=C/c1ccc([N+](=O)[O-])cc1	26	0.99
